Results reported in PubChem BioAssay AID504834 (National Center for Advancing Translational Sciences (NCATS), 2011).
About 22,000 (6.9%) of roughly 320,000 compounds were called active. Not shown: some 27% with an inconclusive outcome. What follows is part of a selection rich in actives, with near analogues and random picks from the rest. Unmarked numbers belong to inactive results. The call rests on the fitted dose curve; in most records, active means well fitted inhibition curve with a large enough effect; inconclusive means small, poorly fitted or top-dose-only effect, or another doubt; inactive means no such curve, though single readings can be large or run the other way.

test: Primary qHTS for delayed death inhibitors of the malarial parasite plastid, 96 hour incubation; conditions: P. falciparum luciferase reporter growth; series mostly up to 28.7 µM; activity change, negative = inhibition: at the top concentration
From the text: The goal of this screen is to discover new antimalarial compounds that act by inhibiting the development of the apicoplast in the malarial parasite Plasmodium falciparum. The biochemical processes that make this organelle essential for erythrocytic stage parasites are not well understood. However, antibiotics such as azithromycin and tetracycline, which target the apicoplast translational machinery, have a potent antimalarial effect.
We have developed a cell-based assay that measures parasite growth based on the expression of an integrated copy of a firefly luciferase reporter. To detect small molecules that cause this "delayed death" phenotype, erythrocytes infected with the luciferase-expressing parasites were incubated with compounds for either one or two generations, corresponding to 48 and 96 hours, respectively. Compounds that inhibit parasite growth in the second generation, but not the first, should be enriched in antimalarials that target the apicoplast. Growth inhibition is detected by a decrease in luciferase activity.
Assay Provider: David Fidock and Eric Ekland, Columbia University
Keywords: NIH Roadmap, MLPCN, MLI, MLSMR, qHTS, NCGC, qHTS, malaria, luciferase, viability
Four microliters of infected erythrocytes (2% hematocrit, 0.05% parasitemia final concentration) in culture medium were dispensed and the plates incubated for 96 hours at 37 C in 5% CO2. Two microliters of luciferase detection reagent was added and luminescence was detected by a ViewLux (PerkinElmer) reader.
On the % scale 0 is the no-effect control and ±100 the full control effect; potency means the concentration at half of the fitted maximal effect.

In order of rising “activity change, negative = inhibition” value:
1. O=C(c1cccc(S(=O)(=O)N2CCOCC2)c1)N1CCOCC1  -26.3%
2. CCc1ccc(NC(=O)CSc2nc3ccccc3c(=O)n2CCN2CCOCC2)cc1  -19.2%
3. Cc1noc(NS(=O)(=O)c2ccc(NC(=O)C34CCC(CC3)C4)cc2)c1C  -16.6%
4. O=C(NCCc1ccccn1)c1cccnc1Oc1ccc(Cl)cc1  -15.1%
5. O=C(Nc1ccc(C(=O)N2CCCCC2)cc1)c1cccc([N+](=O)[O-])c1  -8.03%
6. O=C(c1ccc2c(c1)OCO2)N1CCOCC1  -7.41%
7. COc1ccc(CCNC(=O)COc2ccc3c(c2)OCO3)cc1  -6.72%
8. COc1ccc([N+](=O)[O-])cc1NCC(=O)c1ccc(C)cc1  -5.19%
9. CC(=O)Oc1ccccc1C1=NN(C(C)=O)C(c2ccccc2)C1 (stereo not drawn)  -5%
10. Cc1ccc(S(=O)(=O)NCCC(=O)NNC(=O)C2COc3ccccc3O2)cc1 (stereo not drawn)  -4.98%
11. Cc1ccc(CSCC2Nc3ccc(C(=O)N4CCN(c5ccc(F)cc5)CC4)cc3NC2=O)cc1 (stereo not drawn)  -3.25%
12. Cn1cc(C(=O)c2ccc(Cl)cc2Cl)cc1C(=O)NN  -3.08%
13. COCc1cc(C)n(CC(=O)NCC2CCCO2)c(=O)c1C#N (stereo not drawn)  -2.85%
14. CCCOc1ccc(N/C=C/C(=O)C(C)(C)C)cc1  -2.54%
15. COc1cc(NS(=O)(=O)c2ccc(NC(=O)c3ccc([N+](=O)[O-])cc3)cc2)ncn1  -1.66%
16. O=C(Nc1nnc(S(=O)(=O)N2CCOCC2)s1)c1cccc(Br)c1  -0.931%
17. COc1ccc(NC(=O)CSc2nnc(Cc3ccccc3)c(=O)n2N)cc1  -0.315%
18. O=C1NCCn2nc3ccccc3c21  0%
19. CC(C)c1ccc(NC(=O)COC(=O)c2ccc(CN3CCCC3=O)cc2)cc1  0%
20. O=[N+]([O-])c1ccc2c(c1)C(O)n1nc(-c3ccccc3)nc1S2 (stereo not drawn)  1.28%
21. COc1ccc2c(C)cc3nnnn3c2c1  4.17%
22. Cc1csc(NC(=O)CSc2nc(=O)n(CCCN(C)C)c3c2CCC3)n1  5.37%
23. COc1ccc(-n2nnnc2SCC(=O)Nc2ccccc2)cc1  5.45%
24. COc1ccccc1C(=O)NC(CCSC)C(=O)NNC(=O)c1csc(N2CCOCC2)n1 (stereo not drawn)  9.49%
25. COc1ccccc1C(=O)Nc1ccnn1C1CCN(C(=O)C(C)(C)C)CC1  11.3%
26. Cc1ccc2nc(-c3ccccc3)cc(C(=O)O)c2c1  13.1%
27. Cn1nnnc1SCC(=O)Nc1nc2ccccc2s1  13.8%
28. O=C(CN1CCCCCC1)Nc1c(Cl)cc(Cl)cc1Cl  13.9%
29. Cc1ccccc1OCC(=O)Nc1nc(C)c(C(=O)N(C)C)s1  14.9%
30. COc1cccc(NC(=S)NCCCN2CCOCC2)c1  19.1%
31. O=C(O)c1ccccc1C(=O)NC1=NN(c2ccccc2)CC1  19.4%
32. Cn1c(SCC(=O)Nc2ccc(Cl)cc2)nc(O)cc1=O  21.4%
33. COc1ccc(C2CC(c3cccs3)=NN2c2ccccc2)cc1 (stereo not drawn)  21.7%
34. O=c1c2cc(Br)ccc2nc(-c2cccc(Cl)c2)n1O  23.5%
35. COc1cccc(NC(=O)Cn2c3ccccc3c3nc4n(c(=O)c32)CCS4)c1  29.2%
36. COCCNC(=O)COc1ccccc1C  30.4%
37. COc1ccc(NC(C(=O)Nc2cccc(C(C)=O)c2)c2ccccc2)cc1 (stereo not drawn)  30.5%
38. O=S(=O)(Nc1cccc(-n2cnnn2)c1)c1cnc(Cl)c(Cl)c1  30.6%
39. O=C(/C=C/Nc1ccccc1OC(F)(F)F)C(F)(F)F  35.6%
40. O=C(Nc1ccc(S(=O)(=O)Nc2ncccn2)cc1)C12CC3CC(CC(C3)C1)C2  45.4%
41. Cc1ccc2nc(Nc3ccccc3)cc(C)c2c1  213%
42. Cc1ccc(C(=O)NNC(=O)c2ccc3c(c2)OCCO3)cc1  419%

In the case of `O=C(c1cccc(N2CCCC2=O)c1)N1CCOCC1`, the Potency is reported as 6.57 µM (active).
For `CCn1nccc1C(=O)Nc1ccc(S(=O)(=O)NC23CC4CC(CC(C4)C2)C3)cc1`, the Potency was 6.57 µM (active).
For `Oc1ccccc1C1=NN(c2ccccc2)C(c2ccccc2)C1` (stereo not drawn), the Potency was 1.65 µM (active).
For `Cc1ccc2nc(C)c3c(c2c1)N(c1ccccc1)CC3`, the Potency was 6.57 µM (active).
For `CCN(CC)CCn1c2c(c(SCC(=O)Nc3nc4ccccc4s3)nc1=O)CCCC2`, the Potency was 11.7 µM (active).
In the case of `CCN(CC)CCn1c2c(c(SCC(=O)Nc3ccc(C(C)C)cc3)nc1=O)CCC2`, the Potency is reported as 4.15 µM (active).
For `COC(=O)c1ccc2c(=O)n(CCN3CCOCC3)c(SCC(=O)Nc3cccc(OC)c3)nc2c1`, the Potency was 13.1 µM (active).
For `COc1ccc(NC(=O)CSc2nc3ccccc3c(=O)n2C)cc1`, the Potency was 1.85 µM (active).
For `COc1cccc(NC(=O)C(Sc2nc3ccccc3c(=O)n2CC(C)C)c2ccccc2)c1` (stereo not drawn), the Potency was 2.62 µM (active).
With `Cc1cccc(NC(=O)COc2ccccc2C)n1` the Potency was 2.33 µM (active).
For `Cn1ccc(=Nc2ccc(NC(=O)c3ccc(N=c4ccn(C)c5ccc([N+](=O)[O-])cc45)cc3)cc2)cc1`, the Potency was 0.165 µM (active).
